aSyn UTR act = Activators via SNCA 5'UTR binding, MLPCN; alpha-synuclein 5'UTR reporter, activators screen; activity score, % (tested at 7.5 µM), hits read low; 7.1% of 300,000 active; AID 1814; in the data active = activity score below about -60%
Numbers stand for hits. The list is a sample of the results.

For O=C(c1cc(-c2cccs2)on1)N1CCCc2ccccc21 the results were aSyn UTR act -78.7.
`COCn1c(-c2cccc(Br)c2)nc2ccccc21` gave aSyn UTR act -63.3.
COc1ccc(CC(=O)NCc2ccccc2)cc1 was read as aSyn UTR act -154.2.
CCOc1ccccc1C1CC(=O)Nc2cc3c(cc21)OCCO3 (stereo not given) was read as aSyn UTR act inactive.
COc1ccc(/C=C2\SC(=O)N(CCCC(=O)Nc3ccc(C(=O)O)cc3)C2=O)cc1OC was read as aSyn UTR act inactive.
For Cc1nc2oc3ccc(Cl)cc3c(=O)c2cc1C(=O)O the results were aSyn UTR act -62.
`CCC(=O)Oc1oc(-c2ccccc2)nc1C=Nc1ccccc1OC` gave aSyn UTR act -63.
CCc1cccc(NC(=S)N2CCC(c3ccccc3)C2)c1 (stereo not given) was read as aSyn UTR act -88.4.
CC(C)Oc1ccccc1C1CC(=O)Nc2cc3c(cc21)OCO3 (stereo not given) was read as aSyn UTR act inactive.
`O=C(CSc1ncnc2sc3c(c12)CCCC3)c1ccccc1` gave aSyn UTR act -76.9.
Cc1nc(C(F)(F)F)ccc1C(=O)NCC(O)c1ccccc1 (stereo not given) was read as aSyn UTR act -66.6.
c1ccc(C2Nc3ccccc3-c3nc4ccccc4n32)nc1 (stereo not given) was read as aSyn UTR act -74.0.
For CCc1ccc(-c2cc(C)no2)cc1S(=O)(=O)N1CCN(c2ccccc2)CC1 the results were aSyn UTR act -73.0.
Screening COc1nc(-c2ccccc2)ccc1-c1noc(-c2ccco2)n1 returned aSyn UTR act -167.5.
`COc1ccc(-c2nc3ccccc3s2)cc1O` gave aSyn UTR act inactive.
O=C(Nc1cccc(O)c1)c1c(O)c2ccccc2[nH]c1=O was read as aSyn UTR act -92.
`CC(=O)c1cccc(NC(=O)c2sc(Cl)nc2C)c1` gave aSyn UTR act -65.
For Cc1ccc(NNc2c(C)nc3ccccc3nc2=O)cc1 the results were aSyn UTR act -112.
Screening CC(=O)COc1ccc2c3c(c(=O)oc2c1C)CCCCC3 returned aSyn UTR act -120.2.
`COC(=O)c1c(NC(=O)c2ccccc2)sc2c1CC(C)(C)OC2` gave aSyn UTR act -69.3.
`Cc1cc(C(=O)CNCc2ccco2)c(C)n1-c1ccc(F)cc1` gave aSyn UTR act -106.
For CC(=O)Nc1nc2cc3c(cc2s1)OCO3 the results were aSyn UTR act -100.
Screening O=C(Nc1cc2c(cc1Cl)OCCO2)c1ccco1 returned aSyn UTR act -162.7.
CSc1nnc2c(n1)c(C)nn2-c1ccc(C)cc1 was read as aSyn UTR act -179.7.
Screening Cc1ccc(C(=O)/C=C/c2ccc3c(c2)OCCO3)c(O)c1 returned aSyn UTR act -181.1.
Screening COc1ccc2nc(N3CCC(C)CC3)c(C#N)cc2c1 returned aSyn UTR act -175.
For CC(=O)Nc1ccccc1C(=O)C(=O)Nc1ccccc1 the results were aSyn UTR act -96.3.
For Cc1ccc(OCC(=O)c2cc(C)n(CC(F)(F)F)c2C)c([N+](=O)[O-])n1 the results were aSyn UTR act -72.3.
Screening COc1ccc(-c2nc3ccccc3s2)cc1NC(C)=O returned aSyn UTR act -126.5.
Screening C/C(=N\NC(=O)C(C)Oc1ccc([N+](=O)[O-])cc1)c1ccccn1 (stereo not given) returned aSyn UTR act inactive.
`O=c1[nH]c(COc2ccc(Cl)cc2Br)nc2ccccc12` gave aSyn UTR act -123.
`O=C(CSC(=S)N1CCOCC1)Nc1nc(=O)c2ccccc2s1` gave aSyn UTR act -84.9.
`Nc1nc(-c2nc3ccccc3[nH]2)cs1` gave aSyn UTR act -86.2.
For Cc1cc([N+](=O)[O-])ccc1NC(=O)c1csc(C)c1C the results were aSyn UTR act -97.8.
Cc1sc(NC(=O)c2ccc(F)cc2)c(CN2CCCCCC2)c1C was read as aSyn UTR act -174.
For N/C(=N\OC(=O)c1cccnc1)c1ccccc1Cl the results were aSyn UTR act -68.9.
`CCc1noc(C)c1C(=O)Nc1nc2ccc(F)cc2s1` gave aSyn UTR act -139.
`Cc1ncsc1C(=O)Nc1nc2c(s1)CCCC2` gave aSyn UTR act -158.6.
Screening O=C(Nc1cccc(F)c1)c1ccc(Br)o1 returned aSyn UTR act -66.
For COc1ccccc1C(=O)NC(=Nc1nc2ccccc2o1)NC(=O)c1ccccc1OC the results were aSyn UTR act -91.6.
Screening NS(=O)(=O)c1cccc(NC(=O)Nc2ccc(Cl)cc2)c1 returned aSyn UTR act -91.9.
For CC(C)C(C(=O)Nc1nccs1)c1ccc(Cl)cc1 (stereo not given) the results were aSyn UTR act inactive.
CS(=O)(=O)N1CCc2cc(C(=O)OCC(=O)c3ccccc3)ccc21 was read as aSyn UTR act -138.3.
For C#CCSc1nnc(-c2sc(-c3ccccc3)nc2C)n1C the results were aSyn UTR act -67.
For Cc1cc(C)n2nc(C(=O)NCCc3ccccc3)nc2n1 the results were aSyn UTR act -72.0.
`CCOC(=O)c1c(N/N=C/c2ccncc2)n[nH]c1C` gave aSyn UTR act -81.
For Cc1cc2nc(SCCN3CCCC3)[nH]c2cc1C the results were aSyn UTR act -68.
`O=C(Nc1ccc(N2CCOCC2)cc1)NC1CCCCC1` gave aSyn UTR act -78.1.
Screening O=C(Nc1ccc(-c2nc3ccccc3o2)cc1)c1cccnc1 returned aSyn UTR act -133.
For CCOc1ccc(OCc2cccc(C(=O)N/N=C/c3cccnc3)c2)cc1 the results were aSyn UTR act inactive.
`COc1ccc(Nc2ncnc3sc(C)cc23)c(OC)c1` gave aSyn UTR act -82.1.
For CCOc1ccc(NC2=C(OC)C(=O)c3ccccc3C2=O)cc1 the results were aSyn UTR act -94.4.
Cc1cccn2c(=O)c(C(=O)NC3CCCCC3)c(O)nc12 was read as aSyn UTR act -66.
Screening Cc1cc(C(=O)Nc2ccc(N3CCOCC3)c(Cl)c2)c(C)o1 returned aSyn UTR act -179.6.
`c1ccc(-n2ncc3c(NCc4cccnc4)ncnc32)cc1` gave aSyn UTR act -114.
`O=C(COc1ccccc1C(=O)c1cnn(-c2ccccc2)c1)Nc1ccccc1` gave aSyn UTR act -73.
`COc1ccc(CNC(=O)c2ccc(-c3ccccc3)cc2)cc1` gave aSyn UTR act -114.7.
`O=C(Nc1nnc(S(=O)(=O)N2CCOCC2)s1)c1cccc(F)c1` gave aSyn UTR act -101.9.
`Cc1nc(-c2ccccn2)sc1C(=O)Nc1ccc(Cl)c(Cl)c1` gave aSyn UTR act -78.4.
`COc1cccc(NC(=O)c2ccn(C)n2)c1` gave aSyn UTR act -73.5.
O=c1oc2ccccc2n1CCCOc1ccccc1 was read as aSyn UTR act -73.0.
For O=C(NC(=S)Nc1ccc(F)cc1)C1CCCCC1 the results were aSyn UTR act -62.5.
Cc1ccc(NC(=O)c2ccc(OC(=O)COc3cccc(Cl)c3)cc2)cc1 was read as aSyn UTR act -130.
For CCOCC(=O)Nc1nc2ccc(OC)cc2s1 the results were aSyn UTR act -88.9.
Screening CC(C)c1ccc(-c2nc3ccccc3s2)cc1 returned aSyn UTR act inactive.

Assay outcomes: PubChem BioAssay, Broad Institute
